# Measured values published in PubChem BioAssay (NCATS).
# Records with an inconclusive call do not appear. Where a call stands in place of a potency, no number is given. The source made the active and inactive calls. The call rests on the fitted dose curve; in most records, active means well fitted curve in the direction sought with a large enough effect; inconclusive means small, poorly fitted or top-dose-only effect, or another doubt; inactive means no such curve, though single readings can be large; an effect the other way counts as inactive or inconclusive.
# Key:
# [1] = tested on: Zika virus NS2B-NS3 protease; test: Primary screen GU AMC qHTS for Zika virus inhibitors (AID 1347154); conditions: Zika NS2B-NS3 unlinked protease, AMC fluorogenic substrate; series mostly up to 54.1 µM; further: nearly all actives have a fitted effect of over 70% in size; further: potency means the concentration at half of the fitted maximal effect
# Method in brief: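 Unlinked Zika NS2B hydrophilic domain/NS3 protease domain noncovalent complex (25 nM final) in 10 mM Tris-HCl pH 8.0, 0.01% Tween 20, with AMC peptide substrate. Fluorescence (ex 340, em 450 nm) change over 15 min, room temperature; percent inhibition fitted to 4-parameter Hill equation.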
# [2] = tested on: Zika virus NS2B-NS3 protease (unlinked complex); test: Primary screen GU Rhodamine qHTS for Zika virus inhibitors: Unlinked NS2B-NS3 protease assay (AID 1347159); conditions: Recombinant ZIKV NS2B-NS3 protease, Rhodamine110 substrate fluorescence; series mostly up to 107 µM; further: nearly all actives have a fitted effect of over 60% in size
# Method in brief: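 Noncovalent NS2B hydrophilic domain–NS3 protease domain complex (25 nM) preincubated 15 min at room temperature with compounds (up to 114 microM) in 10 mM Tris-HCl pH 8.0, 0.01% Tween 20; 1.5 microM Rhodamine110 substrate added, fluorescence change over 15 min fitted to Hill equation.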
# [3] = tested on: Zika virus NS2B-NS3 protease (linked construct); test: Primary screen NINDS Rhodamine qHTS for Zika virus inhibitors (AID 1347160); conditions: purified NS2B-NS3 protease, Rhodamine110 substrate fluorescence; series mostly up to 57.1 µM; further: nearly all actives have a fitted effect of over 55% in size
# Method in brief: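 Purified linked NS2B-NS3 protease (NS2B hydrophilic domain joined to NS3 protease by flexible linker), 25 nM in 10 mM Tris-HCl pH 8.0, 0.01% Tween 20. Compounds titrated, 15 min preincubation at room temperature; 1.5 microM Rhodamine110 substrate, FITC fluorescence change over 15 min.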
# [4] = tested on: Zika virus NS2B-NS3 protease (linked); test: 384 well plate NINDS AMC confirmatory qHTS for Zika virus inhibitors (AID 1347163); conditions: Recombinant NS2B-NS3 protease, Ac-VKTGKR-AMC fluorescence; series mostly up to 100 µM; further: potency means the concentration at half of the fitted maximal effect; nearly all actives have a fitted effect of over 50% in size
# Method in brief: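 Linked NS2B-NS3 protease (final 5 nM, 30 nM or 60 nM) was preincubated with compounds (final up to 1 mM) for ~15 minutes. Ac-VKTGKR-AMC substrate (final 30 microM) then reacted for 25 minutes at room temperature in the dark. Fluorescence (ex 355/em 460 nm) was normalized to no-enzyme and no-inhibitor controls.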
# [5] = biological target: Lysine-specific demethylase 5B (Homo sapiens) (UniProt Q9UGL1); test: Optimization screen for KDM5B Histone Demethylases FDH coupled qHTS against the LOPAC library (AID 1347166); conditions: KDM5B demethylation, FDH-coupled NADH fluorescence (FDH is formaldehyde dehydrogenase); series mostly up to 57.5 µM
# Chain of Lysine-specific demethylase 5B (Homo sapiens) (Q9UGL1 whole entry, looked up): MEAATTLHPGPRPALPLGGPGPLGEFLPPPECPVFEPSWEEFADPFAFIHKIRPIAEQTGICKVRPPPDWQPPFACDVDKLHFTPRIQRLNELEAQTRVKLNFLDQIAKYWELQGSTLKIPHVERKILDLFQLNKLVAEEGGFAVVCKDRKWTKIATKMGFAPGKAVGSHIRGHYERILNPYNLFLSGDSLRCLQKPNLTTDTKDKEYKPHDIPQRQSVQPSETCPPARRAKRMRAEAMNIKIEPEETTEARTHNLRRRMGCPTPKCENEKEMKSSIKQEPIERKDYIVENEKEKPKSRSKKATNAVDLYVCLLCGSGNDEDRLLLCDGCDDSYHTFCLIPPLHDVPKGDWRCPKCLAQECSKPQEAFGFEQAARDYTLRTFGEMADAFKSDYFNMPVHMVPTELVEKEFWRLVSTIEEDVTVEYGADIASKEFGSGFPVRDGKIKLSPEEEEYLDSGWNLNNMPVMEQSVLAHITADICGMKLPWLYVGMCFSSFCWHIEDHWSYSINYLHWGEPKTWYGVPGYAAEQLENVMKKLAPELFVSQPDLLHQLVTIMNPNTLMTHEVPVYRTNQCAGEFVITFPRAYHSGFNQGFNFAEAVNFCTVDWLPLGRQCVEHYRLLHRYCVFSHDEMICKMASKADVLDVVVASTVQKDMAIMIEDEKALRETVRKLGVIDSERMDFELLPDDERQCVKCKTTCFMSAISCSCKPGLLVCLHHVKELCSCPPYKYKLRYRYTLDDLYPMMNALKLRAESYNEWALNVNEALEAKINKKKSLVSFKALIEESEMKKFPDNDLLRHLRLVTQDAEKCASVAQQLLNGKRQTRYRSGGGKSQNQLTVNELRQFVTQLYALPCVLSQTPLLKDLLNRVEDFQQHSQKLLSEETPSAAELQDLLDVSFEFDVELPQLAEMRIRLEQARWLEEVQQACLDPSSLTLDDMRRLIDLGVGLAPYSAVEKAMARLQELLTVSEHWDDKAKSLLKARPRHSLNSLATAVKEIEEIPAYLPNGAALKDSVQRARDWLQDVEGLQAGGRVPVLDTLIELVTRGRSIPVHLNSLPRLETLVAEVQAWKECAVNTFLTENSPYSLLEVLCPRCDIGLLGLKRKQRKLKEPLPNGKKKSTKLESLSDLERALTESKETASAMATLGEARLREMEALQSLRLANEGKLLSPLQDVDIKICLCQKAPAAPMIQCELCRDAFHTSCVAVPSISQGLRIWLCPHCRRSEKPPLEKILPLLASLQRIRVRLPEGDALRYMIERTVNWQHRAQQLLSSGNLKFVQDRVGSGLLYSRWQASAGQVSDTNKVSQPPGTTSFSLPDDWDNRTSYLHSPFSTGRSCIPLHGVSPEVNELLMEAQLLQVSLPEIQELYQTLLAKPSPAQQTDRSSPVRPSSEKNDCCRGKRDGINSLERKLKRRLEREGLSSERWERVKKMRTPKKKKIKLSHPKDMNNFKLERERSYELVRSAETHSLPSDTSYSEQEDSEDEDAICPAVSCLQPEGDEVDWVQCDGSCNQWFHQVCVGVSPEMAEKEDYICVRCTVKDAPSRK
# Method in brief: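 KDM5BDeltaAP (200nM final) preincubated 10 min with compound, then 12.5uM H3K4Me3, 25uM a-ketoglutarate, ascorbate, Fe(II), NAD+ and FDH added; 50mM HEPES pH 7.5, 0.01% Tween-20. NADH fluorescence (340/450 nm) change over 30 min, room temperature.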
# [6] = Confirmatory screen NINDS Rhodamine qHTS for Zika virus inhibitors (AID 1347161); conditions: purified enzyme assay, Rhodamine110 substrate fluorescence, 15 min; series mostly up to 22.2 µM; further: potency means the concentration at half of the fitted maximal effect; nearly all actives have a fitted effect of over 60% in size
# Method in brief: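 In 10 mM Tris-HCl pH 8.0 containing 0.01% Tween 20, linked NS2B-NS3 protease (25 nM final) is exposed to test compounds for 15 min. Cleavage of 1.5 microM Rhodamine110 substrate is tracked by fluorescence over 15 min.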
compound,measurement,setting,value
O=C(O)Cc1ccccc1Oc1ccc(Cl)cc1Cl,Potency,[1],inactive
same,Potency,[2],inactive
same,outcome,[3],inactive
CC1c2ccccc2CN1NC(=O)c1ccc(Cl)c(S(N)(=O)=O)c1 (stereo unspecified),Potency,[1],inactive
same,Potency,[2],inactive
same,outcome,[3],inactive
CC1CC(=O)NN=C1c1ccc(NCC(C)(C)NCC(O)COc2cc(Cl)ccc2C#N)cc1 (stereo unspecified),Potency,[1],inactive
same,outcome,[3],inactive
CN(C)[C@@H]1C(=O)C(C(N)=O)=C(O)[C@@]2(O)C(=O)C3=C(O)c4c(O)cccc4C[C@H]3C[C@@H]12,Potency,[4],126 µM (active)
CCN1C(=O)c2ccccc2C1Nc1ccc(OCCN2CCCCC2)cc1 (stereo unspecified),Potency,[1],inactive
same,Potency,[2],inactive
same,outcome,[3],inactive
CC(=O)Oc1ccc(C2(c3ccc(OC(C)=O)cc3)Oc3ccccc3NC2=O)cc1,Potency,[1],inactive
same,Potency,[2],inactive
same,outcome,[3],inactive
CN1[C@@H]2CC[C@H]1CC(NC(=O)n1c(=O)[nH]c3ccccc31)C2 (stereo partly specified),Potency,[1],inactive
same,outcome,[3],inactive
O=C(NN1CCCC1)NS(=O)(=O)c1ccc(Cl)cc1,Potency,[1],inactive
same,outcome,[3],inactive
CN(C)c1cc2c(Nc3ccc4c(cnn4Cc4ccccc4)c3)ncnc2cn1,outcome,[3],inactive
same,outcome,[5],inactive
C=CC[N+]1([C@H]2C[C@H]3[C@@H]4CC[C@H]5C[C@H](OC(C)=O)[C@@H](N6CCCCC6)C[C@]5(C)[C@H]4CC[C@]3(C)[C@H]2OC(=O)CC)CCCCC1,Potency,[1],inactive
same,Potency,[2],inactive
same,outcome,[3],inactive
O=C1OC2(c3ccccc31)c1cc(I)c(O)c(I)c1Oc1c2cc(I)c(O)c1I,Potency,[1],16.1 µM (active)
same,Potency,[6],17.8 µM (active)
CC(C)(C)c1nnc(NS(=O)(=O)c2ccccc2)s1,Potency,[1],inactive
same,Potency,[2],inactive
same,outcome,[3],inactive
C[C@H](CN1CCCC1)C(=O)c1ccc(C(F)(F)F)cc1,Potency,[1],inactive
same,outcome,[3],inactive
CCOC(=O)c1ccc(OCCN2C[C@H](O)[C@@H](O)[C@H](O)[C@H]2CO)cc1,Potency,[1],inactive
same,Potency,[2],inactive
same,outcome,[3],inactive
OC1(c2ccc(Cl)c(C(F)(F)F)c2)CCN(CCCC(c2ccc(F)cc2)c2ccc(F)cc2)CC1,Potency,[2],inactive
same,outcome,[3],inactive
O=C1CC[C@H](C(=O)N2CCCCC2)N1,Potency,[1],inactive
same,Potency,[2],inactive
same,outcome,[3],inactive
CCCCNc1ccc(C(=O)OCCN(CC)CC)cc1,Potency,[1],inactive
same,Potency,[2],inactive
same,outcome,[3],inactive
CC[N+]1(CC)CCC(=C(c2ccccc2)c2ccccc2)C1C (stereo unspecified),Potency,[1],inactive
same,outcome,[3],inactive
CCOC(=O)c1ccc(NC(=O)CN2CCCCC2)cc1,Potency,[1],inactive
same,Potency,[2],inactive
same,outcome,[3],inactive
O=C1NC2CCCCN2C12CCN(CCCN1c3ccccc3CCc3ccc(Cl)cc31)CC2 (stereo unspecified),Potency,[2],inactive
same,outcome,[3],inactive
COC(=O)C1=C(C)NC(COC(N)=O)=C(C(=O)OC(C)C)C1c1cccc(Cl)c1Cl (stereo unspecified),Potency,[2],inactive
same,outcome,[3],inactive
O=C(CCCCCCCCC#CI)Oc1ccccc1,Potency,[1],inactive
same,Potency,[2],inactive
same,outcome,[3],inactive
CC(C(O)c1ccccc1)N(C)CCOC(c1ccccc1)c1ccccc1 (stereo unspecified),Potency,[1],inactive
same,outcome,[3],inactive
CN1CCC(N(Cc2cccs2)c2ccccc2)CC1,Potency,[1],inactive
same,Potency,[2],inactive
same,outcome,[3],inactive
C=CCOc1cc(Cl)ccc1C(=O)NCCN(CC)CC,Potency,[1],inactive
same,Potency,[2],inactive
same,outcome,[3],inactive
CN(CC1(C)CCCO1)S(=O)(=O)c1ccc(Cl)c(S(N)(=O)=O)c1 (stereo unspecified),Potency,[1],inactive
same,outcome,[3],inactive
O=C1[C@@H]2[C@H]3CC[C@H](C3)[C@@H]2C(=O)N1CCCCN1CCN(c2ncccn2)CC1,Potency,[1],inactive
same,Potency,[2],inactive
same,outcome,[3],inactive
CCN(CC)CCOc1ccc(/C(=C(\Cl)c2ccccc2)c2ccccc2)cc1,Potency,[1],inactive
same,Potency,[2],inactive
same,outcome,[3],inactive
CO[C@]1(NC(=O)CSC(F)F)C(=O)N2C(C(=O)O)=C(CSc3nnnn3CCO)CO[C@H]21,Potency,[1],inactive
same,Potency,[2],inactive
same,outcome,[3],inactive
C[N+]1(CC2COC(c3ccccc3)(c3ccccc3)O2)CCCCC1 (stereo unspecified),Potency,[1],inactive
same,outcome,[3],inactive [at 33.1 µM]
COc1cc(NS(=O)(=O)c2ccc(N)cc2)nc(C)n1,Potency,[1],inactive
same,outcome,[3],inactive
CO/N=C(/C(=O)N[C@@H]1C(=O)N2C(C(=O)O)=C(Cn3nnc(C)n3)CS[C@H]12)c1csc(N)n1,Potency,[1],inactive
same,Potency,[2],inactive
same,outcome,[3],inactive
CCNC(=O)NCCCOc1cccc(CN2CCCCC2)c1,Potency,[1],inactive
same,outcome,[3],inactive
CC(=O)[C@H]1CC[C@H]2[C@@H]3C=CC4=CC(=O)CC[C@@]4(C)[C@@H]3CC[C@]12C,Potency,[1],inactive
same,Potency,[2],inactive
same,outcome,[3],inactive
CC(=O)OCC(=O)Nc1cc(C#N)cc(NC(=O)COC(C)=O)c1Cl,Potency,[1],inactive
same,Potency,[2],inactive
same,outcome,[3],inactive
CC(=O)Nc1ccn(C2COC(COC(=O)c3ccccc3)O2)c(=O)n1 (stereo unspecified),Potency,[1],inactive
same,Potency,[2],inactive
same,outcome,[3],inactive
Nc1c(NC/C=C\COc2cc(CN3CCCCC3)ccn2)c(=O)c1=O,Potency,[1],inactive
same,Potency,[2],inactive
same,outcome,[3],inactive
CCCN(CCC)C(=O)C(CCC(=O)OCCCN1CCN(CCOC(=O)Cc2c(C)n(C(=O)c3ccc(Cl)cc3)c3ccc(OC)cc23)CC1)NC(=O)c1ccccc1 (stereo unspecified),Potency,[1],inactive
same,outcome,[3],inactive
